# Screening results from PubChem.
# Shown is part of a subset that was picked to be rich in hits.
# TTR transcr act: TTR transcription activation, primary screen | SH-SY5Y TTR promoter Gaussia luciferase, luminescence; 100% = recombinant luciferase protein wells | AID 1117267 | 1.3% of 92,000 active | activation, % at 16.7 µM;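 active = activation above the mean of all tested compounds plus 3 SD, cut at about 9.5% in these data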;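 also: cells exposed to compounds for one day before reading; 0% = median of all test compound wells on the plate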
# Numbers without * were called inactive.
SMILES,TTR transcr act
Cc1cccc(C(=O)Nc2onc(C)c2C#N)c1,4.9
CCOCCCNC(=O)CCNC(=O)c1cc(OC)c(OC)c(OC)c1,-1.3
O=C(Nc1ccccc1)N(CCc1nc2ccccc2[nH]1)C1CCCC1,3.3
COc1ccc(Oc2ccc(N/C=C3\CCCC3=O)cc2)cc1,0.3
C[C@H]1CN([C@@H](C)CO)C(=O)Cc2cc(NS(C)(=O)=O)ccc2O[C@@H]1CN(C)Cc1ccc(Cl)c(Cl)c1,13.3*
COc1ccc(NC(=O)C(NC(=O)CNC(C)=O)c2ccc(C)cc2)cc1 (stereo not given),29.4*
O=C(NC1CCCc2c1cnn2-c1ccc(F)cc1F)c1ccccc1 (stereo not given),-2.2
CCC(c1nc2ccccc2[nH]1)N(C(=O)Cc1cc(OC)cc(OC)c1)c1ccc(N2CCOCC2)cc1 (stereo not given),2.0
O=C(NCCCNC(=O)c1cccs1)c1cccs1,-2.1
CCN(CC)C(=O)C1=C(C)N(Cc2ccc(OC)cc2)C(=O)C(CC(=O)NCc2cccc3ccccc23)C1 (stereo not given),2.5
COC(=O)[C@@]1(C)[C@H]2C(=O)N(Cc3ccccc3)C(=O)[C@H]2[C@H]2CN(C)C(=NC3CCCCC3)N21,4.6
CCOc1ccc(-n2c(=O)cc(N3CCN(c4ccc(F)cc4)CC3)[nH]c2=O)cc1,0.7
CN(CCOc1ccc(-c2ccn(S(=O)(=O)c3c(Cl)cccc3Cl)n2)cc1)c1ccccn1,15.3*
Cc1ccc(NC(=O)C(=O)NNC(=O)c2ccccc2C)cc1Cl,11.3*
O=C(N1CCc2ccccc2C1)n1cc(C(O)(c2ccccc2)c2ccccc2)nn1,-1.1
CCCC1CCC2(CCCN2CCOC(=S)NCc2cccc(C)c2)CC1 (stereo not given),5.0
Cc1ccc(OCc2nc(-c3ccccn3)no2)c(Br)c1,13.7*
CC1CCN(c2c(NCC3CCC(C(=O)NCCc4ccccc4)CC3)c(=O)c2=O)CC1 (stereo not given),8.9
COC(=O)C1=C(C(=O)OC)[C@@]2([C@H](Cc3ccc(C)cc3)Nc3ccccc3)C=C[C@@H]1O2,2.2
COC(=O)[C@]12C[C@H](CC(=O)NCC34CC5CC(CC(C5)C3)C4)C(=O)N(Cc3cccc4ccccc34)C1=C[C@H](C1CCCC1)O[C@@H]2C,2.0
COc1cccc(N(C)C(=O)[C@@H](C)[C@@H](O)c2ccc(C(C)=O)cc2)c1,1.2
CC(NC(=O)CSc1cccc(C(F)(F)F)c1)c1ccccc1 (stereo not given),-0.9
Cn1c(N)c(C(=O)CCl)c(=O)n(Cc2ccccc2)c1=O,12.4*
COc1ccc(C(=O)Nc2ccc(C(=O)N3CCCC3)cc2)cc1[N+](=O)[O-],0.5
Cc1cc(C)cc(NC(=O)O[C@@H]2CC[C@@]34CCCN3C(=O)CCC[C@H]4C2)c1,-1.5
SMILES,TTR transcr act
Cc1cccc(N2O[C@H]3C=C[C@@H]2C3)n1,-0.8
Cc1cccc2c3nc4ccccc4nc3n(C)c12,-0.5
COP(=O)(CC(=O)C(Cc1ccccc1)NC(=O)OC(C)(C)C)OC (stereo not given),0.7
CC[C@@H](C)[C@H](NC(=O)OCc1ccccc1)c1nnc([C@@H](NC(=O)OCc2ccccc2)[C@@H](C)CC)o1,11.2*
COc1ccc(C2/C=C\CN(S(=O)(=O)c3ccc(C)cc3)CC(=O)N2Cc2ccc(F)cc2)cc1 (stereo not given),16.0*
O=C(NC12CC3CC(CC(C3)C1)C2)c1ccccc1O,9.9*
COc1ccc(-c2nc(-c3ccncc3)no2)cc1OC,-0.1
O=S1(=O)CCOCC(CO)N1Cc1cccc(Br)c1 (stereo not given),1.0
CCC[C@H]1[C@@H](NC(=O)C2CCC2)CC[C@@]23CCCN2C(=O)CCC[C@@H]13,-1.8
C[C@H](NC(=O)[C@H]1N2C(=O)c3ccccc3C2SC1(C)C)C(=O)N1CCC[C@H]1C(=O)O (stereo not given in full),58.0*
Cc1noc(C)c1NC(=O)N(C)C[C@H]1Oc2c(NS(=O)(=O)c3cn(C)cn3)cccc2C(=O)N([C@H](C)CO)C[C@@H]1C,4.9
Cc1cccc(C)c1OCC(=O)NNC(=O)c1ccoc1C,7.2
NC(=O)c1ccccc1N/C=C1\CCCCC1=O,0.8
O=C(CSc1ncccc1C(=O)O)c1cccc(C(F)(F)F)c1,-1.3
Cc1ccc(N2C(=O)[C@@H]3C(C(=O)CN4C(=O)c5ccccc5C4=O)=NN[C@@H]3C2=O)c(C)c1,0.8
COC(=O)/C(C#N)=C(/Nc1ccc(F)c(Cl)c1)C(F)(F)F,2.1
COc1cccc(C(O)c2nccn2Cc2ccccc2)c1OC (stereo not given),1.0
CC(C)n1nnnc1C1c2ccccc2OCC(=O)N1Cc1cccc(C(F)(F)F)c1 (stereo not given),-0.7
COCCCNC(=O)C[C@H]1C[C@@]2(C(=O)OC)C(=C[C@H](COCc3ccccc3)O[C@@H]2C)N(Cc2cccc3ccccc23)C1=O,-1.9
CC(O)(c1ccc(F)c(F)c1)c1nc(-c2ccc(Cl)cc2)cs1 (stereo not given),-0.4
